Measured values from PubChem BioAssay AID651946 (Broad Institute, 2012).
Potency and affinity values are given separately. Activity calls are given as the source filed them.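 How the source made its calls: active means toxic compound whose fitted half-effect dose of signal loss is at most twice its top tested dose; inconclusive means flat fit losing 30 to 70% signal, or poor fit; inactive means the rest.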

Assay: cytotoxicity in HeLa cells, dose response, cytotoxicity control, cell-based, plate reader, dry powder (AID 651946)
Settings: HeLa viability, ATP luminescence (CellTiter-Glo), 48 h; series mostly up to 26 µM

Row | Structure (SMILES) | outcome
1 | COc1ccc(CSc2nnc(-c3ccccc3)o2)cc1 | inactive
2 | Clc1ccc(-c2nnc(SCc3ccccc3)o2)cc1 | inactive
3 | c1ccc(CSc2nnc(-c3ccccc3)o2)cc1 | inactive
